The nature of experiment [1]: Quantitative High-Throughput drug screen in 47 multiple myeloma cell lines against the NCATS MIPE library collection: KMS27_JCRB cell viability assay (AID 1918970). Further: nearly all actives have a fitted effect of over 30% in size. In outline:
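ATP-based viability (CellTiter-Glo luminescence) is measured in cells treated 48 h with approved and investigational drugs at 37 °C. Controls are DMSO-only wells for full viability and media-only wells for none.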

Experiment [2] in a line: Quantitative High-Throughput drug screen in 47 multiple myeloma cell lines against the NCATS MIPE library collection: KMS12BM_JCRB cell viability assay (AID 1918971). Further: nearly all actives have a fitted effect of over 35% in size. Further: potency means the concentration at half of the fitted maximal effect. In outline: (§1)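 Luminescent ATP measurement with CellTiter-Glo gives viability, scaled between DMSO-only wells (100%) and media-only wells (0%). Cells, 500 per well, faced library compounds for 48 hours at 37C.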

Experiment [3] in a line: Quantitative High-Throughput drug screen in 47 multiple myeloma cell lines against the NCATS MIPE library collection: KMS12PE_JCRB cell viability assay (AID 1918972). Further: nearly all actives have a fitted effect of over 30% in size. Further: potency means the concentration at half of the fitted maximal effect. A digest of the protocol: as §1
Experiment [4] can be described thus: Quantitative High-Throughput drug screen in 47 multiple myeloma cell lines against the NCATS MIPE library collection: KMS20_JCRB cell viability assay (AID 1918973). Further: nearly all actives have a fitted effect of over 45% in size. Further: potency means the concentration at half of the fitted maximal effect. A digest of the protocol:
(§2)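 Viability readout: CellTiter-Glo luminescence following 5 min room-temperature incubation with reagent. Prior exposure: 48 h, 37C, humidified 5% CO2, 500 cells per well.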

Experiment [5] can be described thus: Quantitative High-Throughput drug screen in 47 multiple myeloma cell lines against the NCATS MIPE library collection: MOLP8_DSMZ cell viability assay (AID 1918977). Further: nearly all actives have a fitted effect of over 45% in size. Further: potency means the concentration at half of the fitted maximal effect. In outline: (§3)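 qHTS format: cells plated (500/well), pin-dosed with MIPE 4.0 compounds, kept 48 h at 37 °C. Readout was CellTiter-Glo luminescence, median RLU.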
Experiment [6] can be described thus: Quantitative High-Throughput drug screen in 47 multiple myeloma cell lines against the NCATS MIPE library collection: NCIH929_DSMZ cell viability assay (AID 1918978). Further: nearly all actives have a fitted effect of over 35% in size. Further: potency means the concentration at half of the fitted maximal effect. A digest of the protocol:
as §3

Experiment [7] in a line: Quantitative High-Throughput drug screen in 47 multiple myeloma cell lines against the NCATS MIPE library collection: OCIMY1_PLB cell viability assay (AID 1918979). Further: nearly all actives have a fitted effect of over 35% in size. Further: potency means the concentration at half of the fitted maximal effect. A digest of the protocol: as §3
The nature of experiment [8]: Quantitative High-Throughput drug screen in 47 multiple myeloma cell lines against the NCATS MIPE library collection: MM1R_ATCC cell viability assay (AID 1918981). Further: nearly all actives have a fitted effect of over 35% in size. Further: potency means the concentration at half of the fitted maximal effect. In outline:
as §3

Experiment [9] in a line: Quantitative High-Throughput drug screen in 47 multiple myeloma cell lines against the NCATS MIPE library collection: LP1_DSMZ cell viability assay (AID 1918982). Further: nearly all actives have a fitted effect of over 35% in size. Further: potency means the concentration at half of the fitted maximal effect. A digest of the protocol: as §3
A short description of experiment [10]: Quantitative High-Throughput drug screen in 47 multiple myeloma cell lines against the NCATS MIPE library collection: KMS28PE_JCRB cell viability assay (AID 1918983). Further: nearly all actives have a fitted effect of over 35% in size. Further: potency means the concentration at half of the fitted maximal effect. In outline:
as §3

Experiment [11] can be described thus: Quantitative High-Throughput drug screen in 47 multiple myeloma cell lines against the NCATS MIPE library collection: L363_DSMZ cell viability assay (AID 1918984). Further: nearly all actives have a fitted effect of over 40% in size. Further: potency means the concentration at half of the fitted maximal effect. In outline:
as §3

The nature of experiment [12]: Quantitative High-Throughput drug screen in 47 multiple myeloma cell lines against the NCATS MIPE library collection: OPM1_PLB cell viability assay (AID 1918989). Further: nearly all actives have a fitted effect of over 40% in size. Further: potency means the concentration at half of the fitted maximal effect. In outline: as §3
The nature of experiment [13]: Quantitative High-Throughput drug screen in 47 multiple myeloma cell lines against the NCATS MIPE library collection: MM1S_ATCC cell viability assay (AID 1918980). Further: potency means the concentration at half of the fitted maximal effect; nearly all actives have a fitted effect of over 45% in size. A digest of the protocol:
as §3

Experiment [14] is described as follows: Quantitative High-Throughput drug screen in 47 multiple myeloma cell lines against the NCATS MIPE library collection: KMS21BM_JCRB cell viability assay (AID 1918974). Further: potency means the concentration at half of the fitted maximal effect. Particulars: ATP luminescence, 48 h; viability: at 45.8 µM (top of the series) unless noted. In outline:
as §2

The nature of experiment [15]: Quantitative High-Throughput drug screen in 47 multiple myeloma cell lines against the NCATS MIPE library collection: KMS26_JCRB cell viability assay (AID 1918975). Further: nearly all actives have a fitted effect of over 45% in size. Further: potency means the concentration at half of the fitted maximal effect. A digest of the protocol:
as §1

The nature of experiment [16]: Quantitative High-Throughput drug screen in 47 multiple myeloma cell lines against the NCATS MIPE library collection: OCIMY5_PLB cell viability assay (AID 1918988). Further: potency means the concentration at half of the fitted maximal effect; nearly all actives have a fitted effect of over 65% in size. A digest of the protocol:
as §3

Structures are written as SMILES. Records with an inconclusive call do not appear. A number with no mark means an inactive call. Active and inactive are the calls of the source. The call rests on the fitted dose curve; in most records, active means well fitted curve in the direction sought with a large enough effect; inconclusive means small, poorly fitted or top-dose-only effect, or another doubt; inactive means no such curve, though single readings can be large; an effect the other way counts as inactive or inconclusive.

`CN1C2CCC1CC(OC(=O)C(CO)c1ccccc1)C2` (stereo not given): the Potency entry in experiment [1], in experiment [2], in experiment [3], in experiment [4], in experiment [5] and in experiment [6] was “inactive” throughout. Besides, the Potency result in [7], in experiment [8], in experiment [9], in [10], in experiment [11] and in experiment [12] was “inactive” throughout.
Turning to `NC(=O)OCC(COC(N)=O)c1ccccc1`, the Potency entry in experiment [2], in experiment [3], in [4], in experiment [6], in experiment [7] and in experiment [8] was “inactive” in each case. In addition, the Potency entry in [9], in experiment [10] and in experiment [11] was “inactive” throughout. In addition, in experiment [13], the Potency was 5.9 µM (active).
For `CN1CCN(CCCN2c3ccccc3Sc3ccc(Cl)cc32)CC1`, the Potency was 16.6 µM (active) in [2]; 8.33 µM (active) in experiment [3]; 8.33 µM (active) in experiment [4]; 6.62 µM (active) in experiment [14]; 26.4 µM (active) in experiment [15]; 29.6 µM (active) in experiment [6]. The Potency is 9.35 µM (active) in experiment [13]; 26.4 µM (active) in experiment [8]; 3.32 µM (active) in experiment [11]; 26.4 µM (active) in [16]; 16.6 µM (active) in experiment [12]. Moreover, in experiment [7], the Potency entry is “inactive”.
On to `COc1nc(C)nc(Cl)c1NC1=NCCN1`, for which the Potency entry in [2], in experiment [3], in experiment [15], in [8], in [9] and in experiment [10] was “inactive” in each case. In addition, the Potency entry in [11] and in experiment [12] was “inactive” in each case. The values for the Potency in [4], in experiment [6] and in experiment [13] were 9.35 µM (active), 10.5 µM (active) and 26.4 µM (active), respectively.
With `CNCCCC12CCC(c3ccccc31)c1ccccc12`, the Potency in experiment [2] is 23.5 µM (active); in experiment [3] it was 10.5 µM (active); in experiment [4], 13.2 µM (active); in [14] it was 11.8 µM (active); in [15] it was 20.9 µM (active); in experiment [7], 20.9 µM (active). The Potency in experiment [13] is 16.6 µM (active); in [8], 29.6 µM (active); in [9] it was 20.9 µM (active); in [10], 23.5 µM (active); in [11], 16.6 µM (active); in experiment [16], 23.5 µM (active). In addition, in experiment [12], the Potency is 23.5 µM (active).
For `NS(=O)(=O)c1cc2c(cc1Cl)NCNS2(=O)=O`, the Potency entry in [1], in experiment [3], in [5], in [6], in experiment [7] and in [9] was “inactive” each time. Besides, the Potency result in experiment [10] and in experiment [11] was “inactive” in each case.
On to `Cn1cnc2c1c(=O)[nH]c(=O)n2C`, for which the Potency in experiment [2] was 18.7 µM (active); in experiment [3], 5.9 µM (active); in [4] it was 5.9 µM (active); in experiment [14], 9.35 µM (active); in experiment [5] it was 16.6 µM (active); in experiment [6], 16.6 µM (active). Moreover, the Potency in experiment [7] is 23.5 µM (active); in experiment [13] it was 29.6 µM (active); in experiment [8], 18.7 µM (active); in experiment [9], 16.6 µM (active); in [10] it was 18.7 µM (active); in [11] it was 7.43 µM (active). Besides, the Potency is 14.8 µM (active) in experiment [16] and 10.5 µM (active) in [12].

These data come from PubChem BioAssay (NCATS).
